In ChEMBL document CHEMBL3988442, “University of Dundee, Small-Polar-MMV Screening Library” (2021):
For part of these data: Measured potencies and affinities stand elsewhere.

How the values were obtained:
Parameters in all cases: scale not given: direction of the effect not stated beside the values
[1] = target: Protein translocase subunit SecA (Escherichia coli (strain K12)) (UniProt P10408); assay: Assay to Identify E. coli SecA ATPase Inhibitors; format: functional; details: 30 µM
[2] = target: T1, Ubiquitin-activating enzyme e1, putative (Leishmania donovani (strain BPK282A1)) (UniProt E9BSI1); assay: Leishmania donovani Ubiquitin Activating Enzyme (LdE1); format: functional; details: 30 µM
T1 sequence (whole entry): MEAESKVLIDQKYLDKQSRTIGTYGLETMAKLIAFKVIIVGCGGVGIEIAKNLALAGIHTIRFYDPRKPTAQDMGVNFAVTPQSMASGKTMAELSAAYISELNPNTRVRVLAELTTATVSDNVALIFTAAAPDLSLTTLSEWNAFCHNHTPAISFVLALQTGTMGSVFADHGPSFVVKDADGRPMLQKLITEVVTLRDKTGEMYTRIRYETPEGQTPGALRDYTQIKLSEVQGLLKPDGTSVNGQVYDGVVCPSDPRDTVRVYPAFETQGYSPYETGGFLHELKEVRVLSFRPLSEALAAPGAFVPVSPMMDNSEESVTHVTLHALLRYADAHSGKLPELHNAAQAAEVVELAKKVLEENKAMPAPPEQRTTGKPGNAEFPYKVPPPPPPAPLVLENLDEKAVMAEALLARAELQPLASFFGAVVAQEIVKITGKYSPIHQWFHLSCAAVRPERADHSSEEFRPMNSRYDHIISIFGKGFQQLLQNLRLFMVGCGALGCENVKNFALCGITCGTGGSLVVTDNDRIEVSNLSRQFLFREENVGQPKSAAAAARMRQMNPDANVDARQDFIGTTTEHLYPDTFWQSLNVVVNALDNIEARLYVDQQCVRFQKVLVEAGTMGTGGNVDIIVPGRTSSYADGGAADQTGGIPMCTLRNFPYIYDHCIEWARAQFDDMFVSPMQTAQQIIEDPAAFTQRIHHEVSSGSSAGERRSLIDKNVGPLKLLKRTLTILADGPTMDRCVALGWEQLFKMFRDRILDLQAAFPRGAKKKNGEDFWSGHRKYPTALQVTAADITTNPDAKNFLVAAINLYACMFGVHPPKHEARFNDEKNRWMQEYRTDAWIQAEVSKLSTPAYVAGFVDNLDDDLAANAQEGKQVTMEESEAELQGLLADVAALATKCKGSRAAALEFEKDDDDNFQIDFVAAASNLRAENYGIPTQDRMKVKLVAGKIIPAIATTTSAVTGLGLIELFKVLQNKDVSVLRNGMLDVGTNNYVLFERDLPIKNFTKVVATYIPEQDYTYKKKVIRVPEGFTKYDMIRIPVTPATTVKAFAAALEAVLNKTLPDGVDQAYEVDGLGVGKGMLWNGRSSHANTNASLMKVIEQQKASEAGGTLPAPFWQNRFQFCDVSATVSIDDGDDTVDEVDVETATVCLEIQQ

[3] = target: Sialic acid-binding Ig-like lectin 9 (Homo sapiens) (UniProt Q9Y336); assay: Hs-Siglec9 ALPHAscreen SOP 20170721; details: 10 µM
[4] = system: Trypanosoma cruzi; assay: Trypanosoma cruzi phosphomannomutase and mannose-1-phosphate guanylyltransferase assay; format: functional; details: 10 µM
[5] = target: T2, Arginase-2, mitochondrial (Homo sapiens) (UniProt P78540); assay: in vitro enzyme assay to detect the production of urea directly proportional to the activity of Arginase II; format: functional; details: 33.3 µM; note: in the data most compounds retested in dose-response had high values
T2 sequence (whole entry): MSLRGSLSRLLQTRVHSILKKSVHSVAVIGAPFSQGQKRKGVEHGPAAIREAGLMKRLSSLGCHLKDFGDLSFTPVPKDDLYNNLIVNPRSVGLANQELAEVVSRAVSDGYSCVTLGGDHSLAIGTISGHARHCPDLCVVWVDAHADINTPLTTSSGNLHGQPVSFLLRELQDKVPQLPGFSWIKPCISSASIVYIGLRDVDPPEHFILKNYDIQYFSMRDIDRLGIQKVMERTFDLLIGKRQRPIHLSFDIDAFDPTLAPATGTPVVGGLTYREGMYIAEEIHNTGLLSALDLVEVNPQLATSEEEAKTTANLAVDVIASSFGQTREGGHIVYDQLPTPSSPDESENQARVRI

[6] = target: T3, Proteasome subunit beta (Trypanosoma cruzi) (UniProt O96673); assay: Trypanosoma cruzi proteasome chymotrypsin-like activity (TcProtChymo) assay.; note: in the data most compounds retested in dose-response had high values; format: functional; details: 9.37 µM
T3 sequence (whole entry): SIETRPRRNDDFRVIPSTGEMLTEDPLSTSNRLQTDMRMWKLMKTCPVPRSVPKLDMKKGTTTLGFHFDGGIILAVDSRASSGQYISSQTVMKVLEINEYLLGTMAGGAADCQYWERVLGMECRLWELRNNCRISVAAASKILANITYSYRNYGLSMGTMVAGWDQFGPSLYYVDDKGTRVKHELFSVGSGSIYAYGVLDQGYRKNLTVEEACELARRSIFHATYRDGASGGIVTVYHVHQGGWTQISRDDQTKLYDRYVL

[7] = organism: Homo sapiens; assay: To identify inhibition of the IFN signalling (Jak-Stat) pathway via expression of an eGFP reporter gene under the control of an IFN-stimulated response element (ISRE) containing MxA promoter.; format: functional; details: 30 µM
[8] = target: T4, Tyrosyl-tRNA synthetase, putative (Trypanosoma cruzi (strain CL Brener)) (UniProt Q4DSP6); assay: Trypanosoma cruzi tyrosyl tRNA synthetase (TcYRS) _High Tyrosine SOP; format: functional; details: 30 µM; note: in the data most compounds retested in dose-response had high values
T4 sequence (whole entry): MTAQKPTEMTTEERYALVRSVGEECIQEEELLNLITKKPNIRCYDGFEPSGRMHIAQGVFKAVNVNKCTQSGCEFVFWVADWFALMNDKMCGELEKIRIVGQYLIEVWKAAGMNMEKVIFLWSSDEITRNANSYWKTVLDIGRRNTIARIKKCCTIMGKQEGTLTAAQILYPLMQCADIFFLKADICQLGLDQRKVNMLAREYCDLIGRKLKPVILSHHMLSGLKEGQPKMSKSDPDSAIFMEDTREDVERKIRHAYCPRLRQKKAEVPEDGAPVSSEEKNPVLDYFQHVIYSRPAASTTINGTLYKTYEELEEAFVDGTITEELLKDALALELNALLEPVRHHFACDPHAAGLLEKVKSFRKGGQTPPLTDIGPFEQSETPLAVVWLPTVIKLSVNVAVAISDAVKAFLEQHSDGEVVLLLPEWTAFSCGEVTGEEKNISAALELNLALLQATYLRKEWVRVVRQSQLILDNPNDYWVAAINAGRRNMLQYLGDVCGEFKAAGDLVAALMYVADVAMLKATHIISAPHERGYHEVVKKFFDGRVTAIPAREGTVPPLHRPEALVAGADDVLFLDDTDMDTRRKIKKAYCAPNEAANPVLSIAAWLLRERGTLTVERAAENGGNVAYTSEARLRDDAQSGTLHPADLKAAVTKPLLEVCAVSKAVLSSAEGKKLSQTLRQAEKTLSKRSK

[9] = target: T4, Tyrosyl-tRNA synthetase, putative (Trypanosoma cruzi (strain CL Brener)); assay: Trypanosoma cruzi tyrosyl tRNA synthetase (TcYRS) SOP; format: functional; details: 30 µM
[10] = target: Chromo domain-containing protein 1 (Saccharomyces cerevisiae (strain ATCC 204508 / S288c) (Baker's yeast)) (UniProt P32657); assay: ScCHD-1 Enzyme Inhibition Assay; format: functional; details: 30 µM; note: in the data most compounds retested in dose-response had high values
Chromo domain-containing protein 1 (Saccharomyces cerevisiae (strain ATCC 204508 / S288c) (Baker's yeast)), sequence (P32657 whole entry, the tested form may be a part): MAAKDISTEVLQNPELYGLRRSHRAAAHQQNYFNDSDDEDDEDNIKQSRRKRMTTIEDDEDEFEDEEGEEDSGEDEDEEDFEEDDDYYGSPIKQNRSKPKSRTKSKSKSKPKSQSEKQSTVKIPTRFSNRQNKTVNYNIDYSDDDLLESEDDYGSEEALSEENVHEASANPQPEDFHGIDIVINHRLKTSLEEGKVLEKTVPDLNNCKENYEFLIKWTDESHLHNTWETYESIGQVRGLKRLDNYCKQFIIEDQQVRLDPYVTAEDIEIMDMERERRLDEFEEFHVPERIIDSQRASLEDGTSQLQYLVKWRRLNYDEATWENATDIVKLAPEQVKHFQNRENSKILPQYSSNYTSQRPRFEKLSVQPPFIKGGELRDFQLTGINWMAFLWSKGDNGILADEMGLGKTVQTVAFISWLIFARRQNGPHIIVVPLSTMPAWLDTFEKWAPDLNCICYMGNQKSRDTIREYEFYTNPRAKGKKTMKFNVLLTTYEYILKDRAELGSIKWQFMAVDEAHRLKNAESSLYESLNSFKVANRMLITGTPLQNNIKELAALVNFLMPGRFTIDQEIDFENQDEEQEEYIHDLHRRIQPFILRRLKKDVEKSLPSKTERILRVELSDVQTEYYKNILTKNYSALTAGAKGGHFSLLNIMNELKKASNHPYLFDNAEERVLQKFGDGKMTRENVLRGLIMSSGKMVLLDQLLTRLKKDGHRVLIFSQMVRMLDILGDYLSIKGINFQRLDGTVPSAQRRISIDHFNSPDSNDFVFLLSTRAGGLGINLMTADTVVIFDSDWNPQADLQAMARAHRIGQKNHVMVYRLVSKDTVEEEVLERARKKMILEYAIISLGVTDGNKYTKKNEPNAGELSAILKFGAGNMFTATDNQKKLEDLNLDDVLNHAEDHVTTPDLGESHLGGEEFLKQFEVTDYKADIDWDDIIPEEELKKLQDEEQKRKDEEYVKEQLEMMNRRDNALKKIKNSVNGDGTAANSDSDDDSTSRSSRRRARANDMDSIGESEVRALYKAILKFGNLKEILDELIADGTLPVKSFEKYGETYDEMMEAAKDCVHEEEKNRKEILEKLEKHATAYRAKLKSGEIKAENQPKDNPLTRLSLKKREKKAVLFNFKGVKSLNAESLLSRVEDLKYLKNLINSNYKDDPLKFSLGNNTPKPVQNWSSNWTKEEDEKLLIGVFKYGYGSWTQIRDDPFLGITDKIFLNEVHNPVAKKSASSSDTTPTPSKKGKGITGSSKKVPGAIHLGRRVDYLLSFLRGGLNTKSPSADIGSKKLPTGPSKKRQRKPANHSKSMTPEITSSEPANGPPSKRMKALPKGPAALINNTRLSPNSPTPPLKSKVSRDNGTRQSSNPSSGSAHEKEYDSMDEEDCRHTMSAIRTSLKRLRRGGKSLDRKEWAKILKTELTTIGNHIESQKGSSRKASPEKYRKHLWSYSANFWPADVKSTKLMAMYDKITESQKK

Protein translocase subunit SecA (Escherichia coli (strain K12)), sequence (P10408 whole entry): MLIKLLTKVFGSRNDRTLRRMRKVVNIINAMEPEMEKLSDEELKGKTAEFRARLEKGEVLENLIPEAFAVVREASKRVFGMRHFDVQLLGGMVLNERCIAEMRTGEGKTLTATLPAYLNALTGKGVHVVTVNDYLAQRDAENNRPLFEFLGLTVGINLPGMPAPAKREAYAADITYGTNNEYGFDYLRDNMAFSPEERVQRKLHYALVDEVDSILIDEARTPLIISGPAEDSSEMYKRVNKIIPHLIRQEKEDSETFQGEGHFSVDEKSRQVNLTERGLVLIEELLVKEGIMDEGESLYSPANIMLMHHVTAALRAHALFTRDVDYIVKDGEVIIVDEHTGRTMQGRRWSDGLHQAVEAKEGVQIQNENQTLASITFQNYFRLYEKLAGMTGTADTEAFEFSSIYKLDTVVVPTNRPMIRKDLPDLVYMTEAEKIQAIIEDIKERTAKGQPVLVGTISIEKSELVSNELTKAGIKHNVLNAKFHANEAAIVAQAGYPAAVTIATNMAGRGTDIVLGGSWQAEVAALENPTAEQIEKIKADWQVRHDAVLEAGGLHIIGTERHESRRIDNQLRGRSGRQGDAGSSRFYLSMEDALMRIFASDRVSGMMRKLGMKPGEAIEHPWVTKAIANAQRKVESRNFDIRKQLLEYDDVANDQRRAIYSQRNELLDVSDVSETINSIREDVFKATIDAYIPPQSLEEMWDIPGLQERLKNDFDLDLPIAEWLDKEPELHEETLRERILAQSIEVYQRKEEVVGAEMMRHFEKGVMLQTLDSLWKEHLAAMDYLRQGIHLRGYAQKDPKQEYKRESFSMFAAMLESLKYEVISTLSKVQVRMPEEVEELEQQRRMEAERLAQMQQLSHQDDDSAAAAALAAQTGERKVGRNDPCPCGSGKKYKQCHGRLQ
Sialic acid-binding Ig-like lectin 9 (Homo sapiens), sequence (Q9Y336 whole entry): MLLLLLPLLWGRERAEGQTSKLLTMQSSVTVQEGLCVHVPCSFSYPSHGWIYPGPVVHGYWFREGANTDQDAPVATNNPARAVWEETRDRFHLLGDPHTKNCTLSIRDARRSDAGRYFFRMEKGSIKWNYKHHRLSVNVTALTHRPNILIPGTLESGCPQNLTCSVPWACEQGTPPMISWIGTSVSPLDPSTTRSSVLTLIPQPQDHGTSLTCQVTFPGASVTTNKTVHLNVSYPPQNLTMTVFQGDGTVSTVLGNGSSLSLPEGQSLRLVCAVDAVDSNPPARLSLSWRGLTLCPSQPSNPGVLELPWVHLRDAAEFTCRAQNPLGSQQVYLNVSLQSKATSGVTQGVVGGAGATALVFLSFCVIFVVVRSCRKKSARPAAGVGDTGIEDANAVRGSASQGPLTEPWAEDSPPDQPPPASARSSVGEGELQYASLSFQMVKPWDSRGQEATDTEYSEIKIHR

SMILES | Percent Effect [1] [%] | Percent Effect [2] [%] | Percent Effect [3] [%] | Percent Effect [4] [%] | Percent Effect [5] [%] | Percent Effect [6] [%] | Percent Effect [7] [%] | Percent Effect [8] [%] | Percent Effect [9] [%] | Percent Effect [10] [%]
Clc1ccccc1-c1nc(CNC2CCc3ncnn3C2)cs1 (stereo not given) | -0.994 | -12.8 | -3.7 | 4.6 | 0.41 | -0.427 | -12 | 2.39 | 1.21 | 6.45
Cc1cc(C2CCCN(C(=O)c3c(C)nn4cccnc34)C2)n[nH]1 (stereo not given) | -3.7 | 8 | 6.1 | -2.21 | 0.444 | 6.7 | 9.89 | 2.63 | 5.13 | -4.49
Cn1cc(NC(=O)N2CCC(CN3CCCC3)CC2)ccc1=O | -0.732 | 7.69 | 7.22 | -1.78 | 11.1 | 1.79 | 14.5 | 3.35 | 6.02 | 0.924
Cc1ccoc1-c1nnc(CN2CCn3c(nnc3C3CC3)C2)o1 | -3.51 | 0 | -0.995 | 0.201 | 0.444 | -4.16 | 7.27 | -1.58 | -10.3 | -2.12
O=C(Cn1cc(-c2ccccc2)ncc1=O)Nc1ccncc1 | -7.06 | 5.41 | 4.3 | -0.097 | 3.85 | 20 | -4.45 | 6.92 | 17.1 | 90.8
O=C(CCOc1ccc(Cl)cc1)N1CCN(c2cnccn2)CC1 | -5.29 | 18.2 | 5.24 | -0.746 | 0.615 | 10.2 | 25.2 | 9.8 | 21.2 | -8.03
Cc1cc(C)n(CC2CCCCN2C(=O)c2ccc3c(c2)OCO3)n1 (stereo not given) | -0.864 | 5.33 | -0.84 | -6.22 | 1.33 | 7.38 | 8.9 | 2.63 | 10.3 | -0.951
c1cnnc(N2CCCC2CNCc2ccsc2)c1 (stereo not given) | -2.09 | -5.13 | -6.52 | 10.1 | 4.1 | -8.45 | 15.3 | -0.478 | 6.02 | -2.21
CN1CC(c2ccccc2)CC2(CCN(CC(=O)N(C)C)CC2)C1 (stereo not given) | -6.25 | 5.41 | 9.32 | 8.44 | -3.85 | 9.42 | -25 | 1.6 | 17.1 | -2.37
CCc1nc(CN(C)C2CCN(CCNS(=O)(=O)CC)C2)no1 (stereo not given) | 1.97 | 5.33 | -3.88 | -6.83 | -2.22 | 18.1 | 14.6 | -1.58 | -2.56 | -8.45
Cc1ccc(-c2nc(CN3CCCC(Cn4cncn4)C3)no2)cc1 (stereo not given) | -6.21 | -2.6 | 0.0125 | -0.373 | -3.48 | 0.351 | 25.7 | 1.96 | 0 | 9.47
Cc1nccc(CN2CC[C@H](Oc3cccc(F)c3)[C@@](C)(O)C2)n1 | -2.64 | 14.7 | 6.31 | -0.197 | 3.1 | 0.657 | 2.7 | 7.41 | 15 | -17.3
Cc1ncc(-c2ccnc(N3CCCCCC3)n2)c(-c2cccnc2)n1 | -0.407 | 10.7 | 0.168 | -8.03 | 3.1 | 8.74 | 21.1 | 1.58 | 12.8 | -11.6
CN(C)CC(=O)N1CCC2(CC(=O)N(c3cccc(C#N)c3)C2)C1 (stereo not given) | -7.09 | 6.49 | -3.56 | -4.58 | -5.67 | 13 | 3.5 | 2.63 | 5.13 | -1.61
CN(CC(=O)Nc1ccc(Br)cn1)C(=O)Cc1ccc(O)cc1 | -6.43 | -18.7 | 0.45 | 2.61 | -0.887 | 8.4 | 0.283 | 3.68 | -82 | -5.7
CN(C)C(=O)N1C[C@H]2CCC[C@@]2(COc2ccccn2)C1 | -6.8 | 6.49 | -3.98 | -4.58 | -6.07 | 10.9 | 6.85 | -0.526 | 5.13 | -2.37
CC(C)c1noc(CCC(=O)NCC2CCS(=O)(=O)C2)n1 (stereo not given) | -2.91 | 21.3 | 0.895 | 2.81 | -0.444 | 12.3 | 1.69 | 1.58 | 17.9 | -12.2
Cc1cc2c(cc1C(=O)N1CC[C@H](CO)[C@@H](O)C1)OCCO2 | -9.1 | 2.7 | 2.86 | 4.37 | 1.05 | 8.22 | -0.0662 | 4.79 | 12.2 | -4.74
O=C(c1cc(Cl)c2c(c1)OCCO2)N1CCCC(n2cncn2)C1 (stereo not given) | -2.53 | -5.33 | 5.05 | 0.402 | 1.77 | 1.78 | 6.76 | -0.526 | 0 | 2.59
CN(C)CC1CN(Cc2coc(-c3cccs3)n2)CCO1 (stereo not given) | -1.09 | 13.3 | -3.06 | -2.41 | 2.22 | 11.8 | 15.3 | -0.526 | 5.13 | -10.9
COc1cccc(CN2CCCC3(CCN(C(=O)c4ccco4)C3)C2)c1 (stereo not given) | -3.23 | 9.09 | 0.7 | 0.563 | 5.02 | 17.8 | 5.54 | 14.5 | 15 | -3.31
